The text below walks through data of PubChem BioAssay (NCATS).

Records with an inconclusive call do not appear. The source made the active and inactive calls. Unless noted, calls follow the shape of the dose curve; as a rule, active = well fitted curve in the direction sought with a large enough effect; inconclusive = small, poorly fitted or top-dose-only effect, or another doubt; inactive = no such curve, though single readings can be large; an effect the other way counts as inactive or inconclusive.

Experiment [1] has as its target D(1A) dopamine receptor (Homo sapiens) (UniProt P21728). As to the kind of experiment: HTS Assay for Allosteric Agonists of the Human D1 Dopamine Receptor: Primary Screen for Potentiators (AID 488982). Also: potency is read from the fitted curve at half-maximal effect. The note with it: HEK293 T-REx D1 inducible cells, calcium flux, kinetic fluorescence; series mostly up to 8.37 µM. In a few lines: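 Tetracycline-induced HEK293 T-REx cells force-coupled to calcium signalling were incubated overnight at 30 C and dye-loaded at room temperature. Calcium flux over 180 s after compound addition flagged agonists; a further 180 s read after EC20 dopamine flagged potentiators.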
In general terms: Calcium assays in cells follow changes in intracellular calcium, usually with a dye or a luminescent sensor.

The target in experiment [2] is ATP-dependent 6-phosphofructokinase (Trypanosoma brucei brucei) (UniProt O15648). Nature of the experiment: qHTS Assay to Find Inhibitors of T. brucei phosphofructokinase: hit validation (AID 492961).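 Also: luminescence reports ADP formed as PFK phosphorylates fructose-6-phosphate with ATP; % is scaled to controls: 0 for no effect and ±100 for the full control effect.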 The following applies: T. brucei PFK, ADP-Glo luminescence; series mostly up to 51.4 µM. An outline of the steps: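 PFK 1.25 nM, F6P 0.5 mM, ATP 0.1 mM, MgCl2 5 mM, 0.1 M TEA pH 8.0, Tween20 0.01%, BSA 0.1%; 45 min RT. ADP-Glo two-step detection, luminescence. qHTS titration; curve fitting with curve-class categorization.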
A general note: Quantitative high-throughput screening tests each substance at several concentrations.

Experiment [3] can be described thus: Validation screen for small molecules that induce genotoxicity in human embryonic kidney (HEK293T) cells expressing luciferase-tagged ELG1 (AID 493106). Also: potency is read from the fitted curve at half-maximal effect. The following applies: luminescence; series mostly up to 46.1 µM. In a few lines:
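ELG1-luciferase reporter readout (ONE-Glo, 30 min, room temperature) after 16 hr compound treatment at 37 °C of HEK293T cells at 2,000 per well. Rising luminescence flags genotoxic stress.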

Experiment [4] deals with ATPase family AAA domain-containing protein 5 (Homo sapiens) (UniProt Q96QE3). As to the kind of experiment: Validation screen for small molecules that inhibit ELG1-dependent DNA repair in human embryonic kidney (HEK293T) cells expressing luciferase-tagged ELG1 (AID 493107). Also: nearly all actives have a fitted effect of over 70% in size. Also: potency is read from the fitted curve at half-maximal effect. The following applies: HEK293T ELG1-luciferase level, luminescence, 5-fluorouridine co-treatment, 16 h; series mostly up to 46.1 µM. An outline of the steps: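 Luciferase read-out, ONE-Glo, 30 min at room temperature, follows 16 h co-exposure at 37 C of compound and the DNA-damaging agent 5-fluorouridine. Cells: HEK293T with ELG1-luciferase fusion, 2,000 per well, DMSO as vehicle.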

A short description of experiment [5]: Nrf2 qHTS screen for inhibitors: Validation (AID 493153; active = well fitted inhibition curve with a large enough effect in the main read-out, with a control signal flat, not every such curve was filed as active). The note with it: A549 ARE-Fluc reporter, 18-24 h; Potency: luciferase luminescence; viability change: measured here: cytotoxicity max response; luciferase luminescence, at 46.1 µM (top of the series). An outline of the steps:
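Concentration-response on A549 ARE_Fluc reporter cells exposed 18-24 h at 37 C, 5% CO2. Cytotoxicity read first by CellTiter-Fluor fluorescence (Ex 405/Em 525), then Nrf2 inhibition by BugLite luminescence after 15 min.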

Experiment [6] is described as follows: qHTS for Inhibitors of Cell Surface uPA Generation: Validation Assay (AID 493164).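 Also: RAW 264.7 macrophage cells exposed to compound for 18 h; 0% is about no effect.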 The note with it: mouse cells, plasminogen activation; series mostly up to 38.3 µM. In a few lines:
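ATP-Lite luminescence read-out: ATP remains high when uPA activity-dependent LF translocation into the cytoplasm is blocked. RAW 264.7 cells, 18 h compound exposure at 37 C; 7-point titration, 2.45 nM to 38.3 uM final.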

In experiment [7] the target is Galactokinase (Homo sapiens) (UniProt P51570). Nature of the experiment: qHTS Validation Assay for Inhibitors of Human Galactokinase (GALK) (AID 493189). Also: 0% is about no effect. The following applies: purified human GALK enzyme activity, qHTS 7-point titration; series mostly up to 57.5 µM. An outline of the steps: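 Compounds were pin-transferred into ATP buffer, then GALK-galactose mix was added (final 5 nM enzyme, 100 uM galactose, 35 uM ATP). After 1 h at room temperature, remaining ATP was measured luminescently.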

The target in experiment [8] is D(1A) dopamine receptor (Homo sapiens) (UniProt P21728). Nature of the experiment: HTS Assay for Allosteric Agonists of the Human D1 Dopamine Receptor: Primary Screen for Antagonists (AID 488983).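 Also: calcium flux response to an EC80 dopamine challenge measured with no-wash dye; nearly all actives have a fitted effect of over 65% in size.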 Also: potency is read from the fitted curve at half-maximal effect. The following applies: D1 receptor cell assay, antagonist mode, qHTS titration; series mostly up to 41.8 µM. An outline of the steps: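 Calcium-flux read-out in inducible HEK293 T-REx cells expressing D1, dye-loaded 30–90 min at room temperature. Kinetic reads: 180 s after compound (agonist phase), then 180 s after an EC80 dopamine challenge.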

For experiment [9], the target named is Thyrotropin-releasing hormone receptor (Homo sapiens) (UniProt P34981). Nature of the experiment: qHTS for Small Molecule Agonists and Allosteric Enhancers of Human TRH Receptor: Validation Screen for Agonists (AID 493127;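 active = calcium activation more than 3 SD above the typical response in the agonist read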;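 also: intracellular calcium rise by fluo-8 fluorescence before TRH EC20 addition; 0% is about no effect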). The note with it: TRH receptor agonist cell assay; at 2 µM; stronger effect = higher value. In a few lines:
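Compound-evoked intracellular calcium release in fluo-8-loaded TRHR cells, read kinetically on FDSS (Ex 480/Em 530, 1 s/cycle) after 23 nL pintool transfer. Agonist phase preceded 10 nM TRH EC20 addition.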

ATP-dependent 6-phosphofructokinase (Trypanosoma brucei brucei), sequence (O15648 whole entry, looked up): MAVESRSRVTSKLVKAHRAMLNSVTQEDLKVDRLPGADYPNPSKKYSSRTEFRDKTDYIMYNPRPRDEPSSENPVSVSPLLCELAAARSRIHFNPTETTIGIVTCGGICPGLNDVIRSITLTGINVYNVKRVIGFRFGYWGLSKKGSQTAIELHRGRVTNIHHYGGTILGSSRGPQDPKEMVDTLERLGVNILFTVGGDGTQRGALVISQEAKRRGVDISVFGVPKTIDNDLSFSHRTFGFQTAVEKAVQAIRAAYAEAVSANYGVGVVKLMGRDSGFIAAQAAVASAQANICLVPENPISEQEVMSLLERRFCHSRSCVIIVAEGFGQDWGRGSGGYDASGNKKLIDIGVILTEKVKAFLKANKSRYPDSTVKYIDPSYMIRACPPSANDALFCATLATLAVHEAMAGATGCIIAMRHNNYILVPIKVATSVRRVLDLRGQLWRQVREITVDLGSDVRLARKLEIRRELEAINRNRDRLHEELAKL
ATPase family AAA domain-containing protein 5 (Homo sapiens), sequence (Q96QE3 whole entry, looked up, the tested form may be a part): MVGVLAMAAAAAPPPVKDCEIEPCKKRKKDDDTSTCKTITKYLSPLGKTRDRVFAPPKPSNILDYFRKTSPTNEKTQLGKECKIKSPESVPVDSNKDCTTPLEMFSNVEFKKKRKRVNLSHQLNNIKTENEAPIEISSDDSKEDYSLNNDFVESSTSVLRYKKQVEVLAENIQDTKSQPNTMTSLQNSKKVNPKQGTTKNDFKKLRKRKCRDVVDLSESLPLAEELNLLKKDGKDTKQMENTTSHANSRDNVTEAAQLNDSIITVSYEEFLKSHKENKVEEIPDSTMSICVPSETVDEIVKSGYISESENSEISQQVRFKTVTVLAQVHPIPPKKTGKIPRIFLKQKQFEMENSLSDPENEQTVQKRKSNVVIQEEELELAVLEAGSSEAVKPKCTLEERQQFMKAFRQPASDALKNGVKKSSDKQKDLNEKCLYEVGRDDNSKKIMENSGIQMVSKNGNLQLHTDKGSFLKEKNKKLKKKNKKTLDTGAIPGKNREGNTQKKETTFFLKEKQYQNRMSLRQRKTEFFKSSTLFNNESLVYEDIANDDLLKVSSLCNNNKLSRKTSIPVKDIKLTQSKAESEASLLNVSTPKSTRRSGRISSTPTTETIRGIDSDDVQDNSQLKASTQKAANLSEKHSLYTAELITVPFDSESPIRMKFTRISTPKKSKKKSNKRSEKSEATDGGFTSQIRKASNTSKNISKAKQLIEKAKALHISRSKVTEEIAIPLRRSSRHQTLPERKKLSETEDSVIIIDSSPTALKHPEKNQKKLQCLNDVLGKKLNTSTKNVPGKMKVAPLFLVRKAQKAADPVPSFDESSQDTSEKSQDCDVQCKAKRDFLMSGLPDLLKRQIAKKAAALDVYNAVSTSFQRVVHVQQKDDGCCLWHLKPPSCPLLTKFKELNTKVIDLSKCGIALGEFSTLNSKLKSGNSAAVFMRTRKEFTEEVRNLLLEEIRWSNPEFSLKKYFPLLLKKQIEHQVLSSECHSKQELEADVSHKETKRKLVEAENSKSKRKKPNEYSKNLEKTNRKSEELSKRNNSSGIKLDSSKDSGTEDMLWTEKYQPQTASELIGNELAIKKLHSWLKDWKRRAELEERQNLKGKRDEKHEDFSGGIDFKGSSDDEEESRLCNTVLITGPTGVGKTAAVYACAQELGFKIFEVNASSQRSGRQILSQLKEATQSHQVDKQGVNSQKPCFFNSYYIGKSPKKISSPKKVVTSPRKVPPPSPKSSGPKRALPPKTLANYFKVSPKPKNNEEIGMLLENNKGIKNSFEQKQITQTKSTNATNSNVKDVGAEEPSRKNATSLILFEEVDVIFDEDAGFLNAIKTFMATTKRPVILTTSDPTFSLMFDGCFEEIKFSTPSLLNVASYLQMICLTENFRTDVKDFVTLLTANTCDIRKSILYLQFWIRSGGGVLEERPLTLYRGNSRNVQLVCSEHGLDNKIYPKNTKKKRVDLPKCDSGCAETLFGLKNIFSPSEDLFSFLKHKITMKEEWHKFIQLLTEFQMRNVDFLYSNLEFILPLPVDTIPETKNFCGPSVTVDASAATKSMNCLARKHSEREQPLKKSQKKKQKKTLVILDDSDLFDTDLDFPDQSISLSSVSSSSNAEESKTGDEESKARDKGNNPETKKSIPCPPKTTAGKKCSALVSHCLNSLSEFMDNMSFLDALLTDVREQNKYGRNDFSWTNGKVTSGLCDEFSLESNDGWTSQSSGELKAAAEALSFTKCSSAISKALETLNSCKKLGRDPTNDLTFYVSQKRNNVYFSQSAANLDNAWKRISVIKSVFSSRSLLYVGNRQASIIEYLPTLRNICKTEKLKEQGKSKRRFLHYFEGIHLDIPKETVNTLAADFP
Thyrotropin-releasing hormone receptor (Homo sapiens), sequence (P34981 whole entry, looked up): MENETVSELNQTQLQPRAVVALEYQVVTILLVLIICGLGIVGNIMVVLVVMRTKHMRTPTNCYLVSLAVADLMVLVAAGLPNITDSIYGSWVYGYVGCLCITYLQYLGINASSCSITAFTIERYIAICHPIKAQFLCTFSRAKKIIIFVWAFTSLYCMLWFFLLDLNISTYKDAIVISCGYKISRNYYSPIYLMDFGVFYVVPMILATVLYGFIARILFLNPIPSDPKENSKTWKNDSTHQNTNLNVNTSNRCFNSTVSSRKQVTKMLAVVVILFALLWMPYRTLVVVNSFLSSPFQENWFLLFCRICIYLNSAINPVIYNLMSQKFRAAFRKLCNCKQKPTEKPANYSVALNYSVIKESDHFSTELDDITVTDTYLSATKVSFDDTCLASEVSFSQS
Galactokinase (Homo sapiens), sequence (P51570 whole entry, looked up): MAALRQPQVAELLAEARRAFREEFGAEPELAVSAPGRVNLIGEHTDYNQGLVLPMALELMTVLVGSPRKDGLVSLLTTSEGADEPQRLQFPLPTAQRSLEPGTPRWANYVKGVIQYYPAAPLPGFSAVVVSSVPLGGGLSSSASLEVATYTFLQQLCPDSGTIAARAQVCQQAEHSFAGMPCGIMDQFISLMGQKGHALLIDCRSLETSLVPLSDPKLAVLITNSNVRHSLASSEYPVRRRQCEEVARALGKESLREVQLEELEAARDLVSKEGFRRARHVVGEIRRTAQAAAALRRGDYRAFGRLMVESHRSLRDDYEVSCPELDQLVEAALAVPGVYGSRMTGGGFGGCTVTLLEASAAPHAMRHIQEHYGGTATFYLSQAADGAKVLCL
D(1A) dopamine receptor (Homo sapiens), sequence (P21728 whole entry, looked up): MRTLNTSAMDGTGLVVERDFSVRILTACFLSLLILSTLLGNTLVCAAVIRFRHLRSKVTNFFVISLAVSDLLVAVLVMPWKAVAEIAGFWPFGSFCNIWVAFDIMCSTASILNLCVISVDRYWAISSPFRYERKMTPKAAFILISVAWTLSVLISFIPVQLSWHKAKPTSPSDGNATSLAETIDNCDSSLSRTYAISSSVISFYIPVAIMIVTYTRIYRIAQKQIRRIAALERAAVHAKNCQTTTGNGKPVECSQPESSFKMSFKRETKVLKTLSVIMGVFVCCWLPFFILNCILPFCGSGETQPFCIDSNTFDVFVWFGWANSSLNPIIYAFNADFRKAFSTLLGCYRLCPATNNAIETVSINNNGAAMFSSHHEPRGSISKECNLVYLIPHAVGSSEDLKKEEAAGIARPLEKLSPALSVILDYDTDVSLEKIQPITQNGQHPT

As to `COC(=O)[C@H]1[C@H]2C[C@@H]3c4[nH]c5cc(OC)ccc5c4CCN3C[C@H]2C[C@@H](OC(=O)c2cc(OC)c(OC)c(OC)c2)[C@@H]1OC`, the Potency result in experiment [1], in [3] and in [5] was “inactive” in each case. For the same molecule, the molecule was called inactive in experiment [2], in experiment [6] and in [7]. Besides, the Potency in experiment [4] was 11.6 µM (active). For the same molecule, in [5], the viability change is -13.6%.

`COc1ccc(CN(CCN(C)C)c2ccccn2)cc1`: the Potency entry in experiment [1], in experiment [8], in experiment [3] and in experiment [5] was “inactive” throughout. The activation in [9] is 1.25% (inactive). In experiment [5], the viability change is 0.301%. The call in experiment [6] and in experiment [7] was inactive.

For `CCCCNc1c(C(=O)OCC)c(C)nc2c1cnn2CC`, the Potency entry in experiment [1], in experiment [3] and in [5] was “inactive” each time. Further, the viability change in experiment [5] worked out at 2.43%. Further, the molecule was called inactive in experiment [6] and in experiment [7].

`OCCN1CCN(CCCN2c3ccccc3C=Cc3ccccc32)CC1`: the Potency entry in [1], in [3] and in experiment [4] was “inactive” throughout. For the same molecule, the molecule was called inactive in [2], in experiment [6] and in experiment [7].

In the case of `CCN(CC)CCCN(c1ccccc1)C1Cc2ccccc2C1`, the Potency result in [1], in experiment [3], in experiment [4] and in experiment [5] was “inactive” each time. In addition, the outcome in [2] and in experiment [6] was inactive. In addition, the viability change in experiment [5] is -6.42%.

Turning to `CCCCNC(=O)NS(=O)(=O)c1ccc(C)cc1`, the Potency entry in [1], in experiment [3], in experiment [4] and in experiment [5] was “inactive” throughout. Further, in experiment [9], the activation was 1.25% (inactive). Moreover, in experiment [5], the viability change was -5.96%. Also, the call in experiment [6] and in experiment [7] was inactive.

For `COCCc1ccc(OCC(O)CNC(C)C)cc1` (stereo not given), the Potency result in experiment [1], in [3], in experiment [4] and in experiment [5] was “inactive” in each case. In experiment [5], the viability change is -2.79%. For the same molecule, the result in experiment [6] and in [7] was inactive.

On to `CCCN1C[C@H](CSC)C[C@@H]2c3cccc4[nH]cc(c34)C[C@H]21`, for which the Potency entry in [1], in experiment [3] and in experiment [4] was “inactive” each time. Further, the result in experiment [6] and in [7] was inactive.

As to `COCCCC/C(=N\OCCN)c1ccc(C(F)(F)F)cc1`, the Potency entry in experiment [1], in experiment [8], in experiment [3], in experiment [4] and in [5] was “inactive” throughout. In experiment [5], the viability change is 9.56%. In addition, the molecule was called inactive in experiment [6] and in [7].

For `CCC(=O)c1ccc2c(c1)N(CCCN(C)C)c1ccccc1S2`, the Potency entry in [1], in experiment [3] and in experiment [4] was “inactive” throughout. In addition, in experiment [8], the Potency is 0.891 µM (active). For the same molecule, the activation in experiment [9] was 1.56% (inactive). Further, the molecule was classed as inactive in experiment [6] and in experiment [7].

With `CN(C(=O)CCCOc1ccc2[nH]c(=O)ccc2c1)C1CCCCC1`, the Potency result in [1] was “inactive”. Also, the molecule was called inactive in [2], in experiment [6] and in [7].

With `c1cnc(N2CCN(Cc3ccc4c(c3)OCO4)CC2)nc1`, the Potency result in experiment [1], in experiment [3], in experiment [4] and in experiment [5] was “inactive” each time. Further, the viability change in [5] turned out to be 2.39%. Besides, the molecule was called inactive in [6] and in experiment [7].

Regarding `O=C1NCN(c2ccccc2)C12CCN(CCCC(c1ccc(F)cc1)c1ccc(F)cc1)CC2`, the Potency result in [1] and in [3] was “inactive” in each case. Also, the Potency in experiment [4] is 25.9 µM (active). Moreover, the molecule was called inactive in experiment [6] and in experiment [7].

For the molecule `NC(=Nc1ccccc1)Nc1ccccc1`, the result in [2] was inactive.

For `COC(=O)C1=C(C)NC(C)=C(C(=O)OC(C)(C)CN(C)CCC(c2ccccc2)c2ccccc2)C1c1cccc([N+](=O)[O-])c1` (stereo not given), the Potency entry in [1] and in experiment [3] was “inactive” in each case. For the same molecule, the call in experiment [2] and in [6] was inactive.

On to `Brc1c(NC2=NCCN2)ccc2nccnc12`, for which the Potency result in [1], in [8], in experiment [3], in [4] and in [5] was “inactive” in each case. The viability change in experiment [5] was -1.27%. In addition, the molecule was classed as inactive in [6] and in experiment [7].

As to `NC(N)=NC(=O)Cc1c(Cl)cccc1Cl`, the Potency entry in experiment [1], in experiment [3] and in experiment [4] was “inactive” throughout. Besides, in [9], the activation was 1.44% (inactive). Moreover, the outcome in [6] and in experiment [7] was inactive.

In the case of `CCCCCN(CCCCC)C(=O)C(CCC(=O)O)NC(=O)c1ccc(Cl)c(Cl)c1` (stereo not given), the Potency entry in experiment [8], in [3], in [4] and in experiment [5] was “inactive” throughout. Also, the activation in experiment [9] is 1% (inactive). The viability change in experiment [5] amounted to 3.55%. In addition, the outcome in experiment [6] and in experiment [7] was inactive.

Take `CCn1ccnc1CC1COc2ccccc2O1` (stereo not given): the Potency entry in experiment [1], in experiment [8], in [3] and in experiment [5] was “inactive” each time. In experiment [9], the activation is 1.56% (inactive). In [5], the viability change is -1.46%. Also, the result in experiment [6] and in experiment [7] was inactive.

As to `N[C@@H](COP(=O)(O)O)C(=O)O`, the Potency result in experiment [1], in [8], in experiment [3], in experiment [4] and in experiment [5] was “inactive” each time. Further, in experiment [5], the viability change was 6.46%. The call in [6] and in [7] was inactive.

Take `OCCN1CCN(CC/C=C2/c3ccccc3Sc3ccc(C(F)(F)F)cc32)CC1`: the Potency result in [1], in experiment [3] and in [5] was “inactive” each time. Moreover, the result in experiment [2], in experiment [6] and in experiment [7] was inactive. In experiment [9], the activation was 1.19% (inactive). Moreover, the viability change in [5] was -4.74%.

Take `CC(=O)[C@]1(O)Cc2c(O)c3c(c(O)c2[C@@H](O[C@H]2C[C@H](N)[C@H](O)[C@H](C)O2)C1)C(=O)c1ccccc1C3=O`: the Potency in [1] is 2.91 µM (active); in experiment [3], 0.58 µM (active); in experiment [4], 5.8 µM (active). Moreover, the outcome in experiment [2], in experiment [6] and in [7] was inactive. For the same molecule, the activation in experiment [9] was 17.9% (inactive). Also, in experiment [5], the Potency result was “inactive”. Moreover, the viability change in experiment [5] is -47.3%.

As for `CC(=O)Oc1cc(C(C)C)c(OCCN(C)C)cc1C`, the Potency entry in experiment [1], in experiment [3], in experiment [4] and in experiment [5] was “inactive” throughout. Also, the outcome in experiment [2], in experiment [6] and in experiment [7] was inactive. Besides, the activation in experiment [9] was 1.31% (inactive). In experiment [5], the viability change is -6.98%.
